Test results taken from PubChem BioAssay (EPA / NIEHS).
Calls of active or inactive are those of the source. Rule for the calls: active = hit-call score of the fitted dose curve at least 0.9, where 1 is the maximum; inactive = score below 0.9.

tested on: not listed separately; assay: ATG_ERE_CIS: Attagene CIS-FACTORIAL HepG2 Assay for Estrogen Response Element (ERE) (AID 2282940); conditions: HepG2 ERE cis-reporter, Attagene RNA transcript; actives raise or lower the signal
Outline: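 HepG2 cells transiently transfected with multiplexed cis-element reporter units, measuring endogenous transcription factor activity; ERE reporter mRNA quantified after 24 h exposure by RT-PCR, fluorescent labelling, HpaI digestion and capillary electrophoresis. Bidirectional change versus DMSO.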

Row | Compound | outcome | AC50
1 | O=P(OC(CCl)CCl)(OC(CCl)CCl)OC(CCl)CCl | inactive | –
2 | CC(C)=CCCC(C)=CC=O | – | 100 µM (active)
3 | COC(=O)c1ccccc1O | inactive | –
4 | CCC(C)(C)C(=O)O[C@H]1C[C@@H](C)C=C2C=C[C@H](C)[C@H](CC[C@@H]3C[C@@H](O)CC(=O)O3)[C@H]21 | – | 6.94 µM (active)
5 | Cn1cnc([N+](=O)[O-])c1Sc1ncnc2nc[nH]c12 | – | 29 µM (active)
6 | CC[C@H](C)C(=O)O[C@H]1C[C@@H](C)C=C2C=C[C@H](C)[C@H](CC[C@@H]3C[C@@H](O)CC(=O)O3)[C@H]21 | – | 8.11 µM (active)
7 | O=c1n(CC2CO2)c(=O)n(CC2CO2)c(=O)n1CC1CO1 (stereo not drawn) | inactive | –
8 | CC(C)CCO | inactive | –
9 | CCCCCCCCO | inactive | –
10 | COc1cccc(-c2ccc(/C=C\CN3CCCCCC3)cc2Cl)c1 | inactive | –

tested on: not listed separately; assay: ATG_Ets_CIS: Attagene CIS-FACTORIAL HepG2 Assay for human Erythroblast Transformation Specific (ETS) (AID 2282941); conditions: HepG2 ETS cis-reporter transcription, actives raise or lower the signal
Outline: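 Cis-regulated reporter mRNA induction in HepG2 (transient transfection), 24 h exposure, RT-PCR plus capillary electrophoresis detection; DMSO serves as negative control and baseline.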

Row | Compound | outcome | AC50
11 | Cc1[nH]cnc1C[C@H]1CCc2c(C)c3ccccc3n2C1=O | inactive | –
12 | CC(C)CCCCCCCOC(=O)CCCCC(=O)OCCCCCCCC(C)C | inactive | –
13 | O=P(OC(CCl)CCl)(OC(CCl)CCl)OC(CCl)CCl | – | 156 µM (active)
14 | CN(C)c1ccc(Cc2ccc(N(C)C)cc2)cc1 | inactive | –
15 | CC(C)=CCCC(C)=CC=O | inactive | –
16 | COC(=O)c1ccccc1O | inactive | –
17 | O=C1CCC(N2C(=O)c3ccccc3C2=O)C(=O)N1 (stereo not drawn) | inactive | –
18 | CC(C)CC(C)(O)C#CC(C)(O)CC(C)C (stereo not drawn) | inactive | –
19 | CCC(C)(C)C(=O)O[C@H]1C[C@@H](C)C=C2C=C[C@H](C)[C@H](CC[C@@H]3C[C@@H](O)CC(=O)O3)[C@H]21 | inactive | –
20 | CC(C)(O)c1coc(S(=O)(=O)NC(=O)Nc2c3c(cc4c2CCC4)CCC3)c1 | inactive | –
21 | O=C(OC[C@H]1O[C@@H](OC(=O)c2cc(O)c(O)c(OC(=O)c3cc(O)c(O)c(O)c3)c2)[C@H](OC(=O)c2cc(O)c(O)c(OC(=O)c3cc(O)c(O)c(O)c3)c2)[C@@H](OC(=O)c2cc(O)c(O)c(OC(=O)c3cc(O)c(O)c(O)c3)c2)[C@@H]1OC(=O)c1cc(O)c(O)c(OC(=O)c2cc(O)c(O)c(O)c2)c1)c1cc(O)c(O)c(OC(=O)c2cc(O)c(O)c(O)c2)c1 | inactive | –
22 | Cn1cnc([N+](=O)[O-])c1Sc1ncnc2nc[nH]c12 | inactive | –
23 | O=C(O)CC(O)C(=O)O (stereo not drawn) | inactive | –
24 | CC[C@H](C)C(=O)O[C@H]1C[C@@H](C)C=C2C=C[C@H](C)[C@H](CC[C@@H]3C[C@@H](O)CC(=O)O3)[C@H]21 | inactive | –
25 | O=c1n(CC2CO2)c(=O)n(CC2CO2)c(=O)n1CC1CO1 (stereo not drawn) | – | 100 µM (active)
26 | COCCOc1cc2cc(C(=O)NC3CCN(C(C)C)CC3)n(CC(=O)Nc3ccc(Cl)cn3)c2cn1 | inactive | –
27 | CC(C)=CCC/C(C)=C/CO | inactive | –
28 | CCOC(=O)CC(CC(=O)OCC)(OC(C)=O)C(=O)OCC | inactive | –
29 | Cc1ccc(C)c(O)c1 | inactive | –
30 | CCCCCCCCCCCCCCCO | inactive | –
31 | CC[C@H]1OC(=O)[C@H](C)[C@@H](O[C@H]2C[C@@](C)(OC)[C@@H](O)[C@H](C)O2)[C@H](C)[C@@H](O[C@@H]2O[C@H](C)C[C@H](N(C)C)[C@H]2O)[C@](C)(O)C[C@@H](C)C(=O)[C@H](C)[C@@H](O)[C@]1(C)O | inactive | –
32 | CC(C)CCO | inactive | –
33 | CC(C)CCCCCCOC(=O)c1ccc(C(=O)OCCCCCCC(C)C)c(C(=O)OCCCCCCC(C)C)c1 | inactive | –
34 | Cc1c(-c2cccnc2)c2ccccc2n1CCCCC(=O)O | inactive | –
35 | CCCCC(CC)COC(=O)c1ccc(C(=O)OCC(CC)CCCC)cc1 (stereo not drawn) | inactive | –
36 | CCCCCCCCO | inactive | –
37 | O=C(O)CCN(C1(C(=O)NO)CCCC1)S(=O)(=O)c1ccc(Oc2ccc(F)cc2)cc1 | inactive | –
38 | COc1cccc(-c2ccc(/C=C\CN3CCCCCC3)cc2Cl)c1 | inactive | –
39 | CC(C)=CCC/C(C)=C\CO | inactive | –

target: Hepatocyte nuclear factor 3-beta (Homo sapiens) (UniProt Q9Y261); assay: ATG_FoxA2_CIS: Attagene CIS-FACTORIAL HepG2 Assay for human Forkhead box A2 (FOXA2) (AID 2282942); conditions: HepG2 cis-reporter transcription factor activity, 24 h; actives raise or lower the signal
Sequence (Q9Y261 whole entry, looked up): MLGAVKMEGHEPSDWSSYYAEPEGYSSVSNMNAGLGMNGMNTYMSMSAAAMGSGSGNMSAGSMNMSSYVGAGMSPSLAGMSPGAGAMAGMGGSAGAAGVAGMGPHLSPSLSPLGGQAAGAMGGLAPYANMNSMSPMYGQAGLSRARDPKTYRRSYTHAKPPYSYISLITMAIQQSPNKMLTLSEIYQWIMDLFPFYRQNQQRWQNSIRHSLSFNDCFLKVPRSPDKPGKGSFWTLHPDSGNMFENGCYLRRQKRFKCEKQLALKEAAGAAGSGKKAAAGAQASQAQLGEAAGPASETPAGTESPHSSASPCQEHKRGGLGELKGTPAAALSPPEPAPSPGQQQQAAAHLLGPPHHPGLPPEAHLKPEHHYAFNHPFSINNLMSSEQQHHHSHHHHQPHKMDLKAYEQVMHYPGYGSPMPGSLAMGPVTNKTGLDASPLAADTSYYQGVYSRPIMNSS
Outline: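 Transient MRTU transfection of HepG2 liver cells; 24 h treatment; total RNA → oligo(dT) RT → PCR → FAM primer extension → HpaI cut → CE. Bidirectional fit vs DMSO.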

Row | Compound | outcome
40 | Cc1[nH]cnc1C[C@H]1CCc2c(C)c3ccccc3n2C1=O | inactive
41 | CC(C)CCCCCCCOC(=O)CCCCC(=O)OCCCCCCCC(C)C | inactive
42 | O=P(OC(CCl)CCl)(OC(CCl)CCl)OC(CCl)CCl | inactive
43 | CN(C)c1ccc(Cc2ccc(N(C)C)cc2)cc1 | inactive
44 | CC(C)=CCCC(C)=CC=O | inactive
45 | COC(=O)c1ccccc1O | inactive
46 | O=C1CCC(N2C(=O)c3ccccc3C2=O)C(=O)N1 (stereo not drawn) | inactive
47 | CC(C)CC(C)(O)C#CC(C)(O)CC(C)C (stereo not drawn) | inactive
48 | CCC(C)(C)C(=O)O[C@H]1C[C@@H](C)C=C2C=C[C@H](C)[C@H](CC[C@@H]3C[C@@H](O)CC(=O)O3)[C@H]21 | inactive
49 | CC(C)(O)c1coc(S(=O)(=O)NC(=O)Nc2c3c(cc4c2CCC4)CCC3)c1 | inactive
50 | O=C(OC[C@H]1O[C@@H](OC(=O)c2cc(O)c(O)c(OC(=O)c3cc(O)c(O)c(O)c3)c2)[C@H](OC(=O)c2cc(O)c(O)c(OC(=O)c3cc(O)c(O)c(O)c3)c2)[C@@H](OC(=O)c2cc(O)c(O)c(OC(=O)c3cc(O)c(O)c(O)c3)c2)[C@@H]1OC(=O)c1cc(O)c(O)c(OC(=O)c2cc(O)c(O)c(O)c2)c1)c1cc(O)c(O)c(OC(=O)c2cc(O)c(O)c(O)c2)c1 | inactive
51 | Cn1cnc([N+](=O)[O-])c1Sc1ncnc2nc[nH]c12 | inactive
52 | O=C(O)CC(O)C(=O)O (stereo not drawn) | inactive
53 | CC[C@H](C)C(=O)O[C@H]1C[C@@H](C)C=C2C=C[C@H](C)[C@H](CC[C@@H]3C[C@@H](O)CC(=O)O3)[C@H]21 | inactive
54 | O=c1n(CC2CO2)c(=O)n(CC2CO2)c(=O)n1CC1CO1 (stereo not drawn) | inactive
55 | COCCOc1cc2cc(C(=O)NC3CCN(C(C)C)CC3)n(CC(=O)Nc3ccc(Cl)cn3)c2cn1 | inactive
56 | CC(C)=CCC/C(C)=C/CO | inactive
57 | CCOC(=O)CC(CC(=O)OCC)(OC(C)=O)C(=O)OCC | inactive
58 | Cc1ccc(C)c(O)c1 | inactive
59 | CCCCCCCCCCCCCCCO | inactive
60 | CC[C@H]1OC(=O)[C@H](C)[C@@H](O[C@H]2C[C@@](C)(OC)[C@@H](O)[C@H](C)O2)[C@H](C)[C@@H](O[C@@H]2O[C@H](C)C[C@H](N(C)C)[C@H]2O)[C@](C)(O)C[C@@H](C)C(=O)[C@H](C)[C@@H](O)[C@]1(C)O | inactive
61 | CC(C)CCO | inactive
62 | CC(C)CCCCCCOC(=O)c1ccc(C(=O)OCCCCCCC(C)C)c(C(=O)OCCCCCCC(C)C)c1 | inactive
63 | Cc1c(-c2cccnc2)c2ccccc2n1CCCCC(=O)O | inactive
64 | CCCCC(CC)COC(=O)c1ccc(C(=O)OCC(CC)CCCC)cc1 (stereo not drawn) | inactive
65 | CCCCCCCCO | inactive
66 | O=C(O)CCN(C1(C(=O)NO)CCCC1)S(=O)(=O)c1ccc(Oc2ccc(F)cc2)cc1 | inactive
67 | COc1cccc(-c2ccc(/C=C\CN3CCCCCC3)cc2Cl)c1 | inactive
68 | CC(C)=CCC/C(C)=C\CO | inactive
